Values joined by “and” are separate entries in the source; they are usually repeats but may differ in a detail not shown here. Identical values can stand only once. The panel holds about 83,000 compounds, 20% with a hit somewhere; the sample as a whole holds those more often.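 Negative percent growth values reflect cell death: -40 means 40% of the cells present at the start died, and -100 means all died.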 Values without a mark were called inactive. Active and inactive are the calls of the source.
What follows are molecules tested on BT-549 breast (assay: NCI-60 one-dose screen, 48 h (100 = growth as untreated, 0 = no growth, -100 = all killed)). Settings: 10 µM.
Procedure: Growth inhibition of the BT-549 human tumor cell line is measured as a screen for anti-cancer activity. Cells are grown in 96 well plates and exposed to the test compound for 48 hours. Compounds are tested at a single concentration, which is 10^-5 M for most compounds. The reported endpoint is percent growth (GI% or GIPRCNT), where numbers from 0 - 100% represent growth inhibition, and numbers from -100% - 0 represent cell death. For example, a value of 40 represents 60% growth inhibition. A value of 0 means no net growth occurred over the course of the experiment. A value of -40 indicates 40% of cells at the beginning of the experiment died by the end of the experiment. A value of -100 means all cells are dead at the end of the experiment.
NCI-60 Human Tumor Cell Lines Screen was performed using the standard one-dose NCI protocol, which is described in more detail at https://dtp.cancer.gov/discovery_development/nci-60/default.htm.
Compounds with GIPRCNT values below 10 were considered active. Activity score was based on GIPRCNT using the following formula: […]
Score is 0 for GIPRCNT values of 100 or above, 50 for GIPRCNT values of 0, and 100 for GIPRCNT values of -100.
`CC(=O)/C=C/c1ccc(OCc2ccc(Cl)cc2)cc1` gave a growth of 102%.

Same assay, conditions: 10 µM unless noted
With `Cc1nc(-n2[nH]c(=O)ccc2=O)sc1N=Nc1ccccc1` the growth was 95.7%.
For `N#Cc1cc(-c2ccnc(Nc3ccc(NC(=O)CCl)cc3)n2)ccc1N1CCCC1`, the growth was -65% (active).
In the case of `COc1ccc(/C=C/C(=O)c2cc3c(N)c(C(=O)Nc4ccccc4)sc3nc2C)cc1`, the growth is reported as 2.86% (active).
For `Clc1ccc(/C=N\N2CCCCCC2)cc1`, the growth was 105% and 90.4%.
`CC(C)=CCc1cc(O)c(O)c2oc3cc(O)cc(O)c3c(=O)c12` was tested, and the growth was 75.1%.
`COc1ccc2c(c1)oc1c(C)c3c(c(C)c12)C(=O)N(Nc1ccccc1)C3=O` gave a growth of 91.6%.
In the case of `CCCNNC(=O)/C=C/c1ccc(CNCCc2c(C)[nH]c3ccccc23)cc1`, the growth is reported as 62.2% [2.5 µM].
`CCCCCC#CC1OC23CCCCC2C(C#N)(C(=N)O3)C1(C#N)C#N` (stereo not given) gave a growth of 89.9%.
Work on `COc1cc2cc(NCc3ccncc3)nc(C)c2cc1OC` yielded a growth of 77.9%.
Work on `CCCCCCNC(=O)Oc1ccc(/C(=C(/CC)Cc2ccccc2)c2ccc(OCCCN(C)C)cc2)cc1` yielded a growth of 82.8%.
With `CCCCCCCCn1ccc2cc(NC(=O)CN3CCN(c4nc(C)cc(N5CCCCC5)n4)CC3)ccc21` the growth was 83.4%.
Molecule `N#C/C(=C\c1ccccc1Cl)c1cc2ccccc2[nH]1` has a growth of 89.1%.
`BrC1=C(Br)C(Br)(Br)C(Br)=C1Br` gave a growth of 88.9%.
Molecule `C=C1C(=O)O[C@@H]2[C@H]3[C@H](COC(C)=O)[C@@H](OC(C)=O)C[C@H]3C(=C)[C@@H](O)C[C@@H]12` has a growth of 94.2%.
For `O=C(/C=C\c1ccc(Cl)c(Cl)c1)c1ccccc1`, the growth was 103%.
With `O=C1/C(=C/c2cn(-c3ccccc3)nc2-c2ccccc2)SC(=S)N1c1ccccc1` the growth was 98%.
`O=C(c1cccc(Br)c1)N1CCN(c2ccnc3cc(Cl)ccc23)CC1` was tested, and the growth was 112%.
For `COC(=O)c1c2c(c(C)[n+]([O-])c1C)C(=O)C(NCCN1CCOCC1)=CC2=O`, the growth was 91.4%.
`O=C(c1ccc(Nc2nccc(NCCCNc3ccnc4cc(Cl)ccc34)n2)cc1)N1CCCCC1` was tested, and the growth was 64.9%.
Work on `CC1(Cc2ccccc2)CC2=C(C(=O)O1)C(c1ccccc1)NC(=O)N2` (stereo not given) yielded a growth of 104%.
For `O=C1C=CC(=O)N1c1ccc2ccccc2c1`, the growth was 114% and 103%.
`CC12OC(CC(O)C1O)n1c3ccccc3c3c4c(c5c6ccccc6n2c5c31)C(=O)N(CCN1CCOCC1)C4=O` (stereo not given) showed a growth of 22.6%.
Work on `CN1CCN(c2ccc(/C=C/C(=O)c3ccc(O)cc3)cc2)CC1` yielded a growth of 97.7%.
`COC(=O)N/N=C/c1c[n+]([O-])c2ccccc2[n+]1[O-]` was tested, and the growth was 108%.
`NCCOCCOc1ccccc1` showed a growth of 106%.
In the case of `COc1ccc(Oc2nc(Nc3ccc(N4CCOCC4)cc3)ncc2NC(=O)c2cc(OC)cc(OC)c2)cc1`, the growth is reported as 90.1%.
With `Nc1c(C(=O)Nc2ccncc2)sc2nc3c(cc12)CCCCCCCC3` the growth was -60.8% (active).
Work on `O=C(NNc1ccccc1)c1ncc[nH]1` yielded a growth of 101%.
`COc1cc(-c2[nH]ncc2Nc2ccc(Cl)cc2)cc(OC)c1OC` showed a growth of 29.8%.
`COc1ccc(C/C(C)=C(\c2ccc(O)cc2)c2ccc(OCCCN(C)C)cc2)cc1` gave a growth of 108%.
For `CCN(C(=O)N1CCN(c2cc3c(cc2F)c(=O)c(C(=O)O)cn3C2CC2)CC1)c1nc(-c2ccccc2)cs1`, the growth was -9.57% (active).
Work on `CCOC(=O)c1cnn(CC(O)CC)c1NC(=O)NCc1ccccc1C(F)(F)F` (stereo not given) yielded a growth of 84.4%.
For `COC(=O)c1nc(-c2ccc(C)cc2)oc1S(=O)(=O)c1ccc(Cl)cc1`, the growth was 83.4%.
With `COc1ccc(/C=C/C(=O)c2cc3c(N)c(C(=O)Nc4ccccc4Cl)sc3nc2C)cc1` the growth was 59%.
`Cn1cc(C2=C(c3cccc4ccccc34)C(=O)NC2=O)c2cc(Br)ccc21` was tested, and the growth was 109%.
For `CCNC(=O)Oc1ccc(/C(=C(/C)Cc2ccc(OC)cc2)c2ccc(OCCN(CC)CC)cc2)cc1`, the growth was 80.5%.
With `Cc1ccc(S(=O)(=O)OC[C@@]2(C)CC[C@]3(C)CC[C@]4(C)C(=CC[C@@H]5[C@@]6(C)CCCNC(C)(C)[C@@H]6CC[C@]54C)[C@@H]3C2)cc1` the growth was 76.5%.
For `Cn1cc2c(=O)nc3c(-c4nc5ccccc5[nH]4)n[nH]n3c2n1`, the growth was 34.7%.

Same assay, conditions: 100 µM
`CC(=O)/C=C/c1ccc(OCc2ccc(Cl)cc2)cc1` was tested, and the growth was 38%.

Reference: PubChem BioAssay (NCI)
